Measured values: PMC4552634, “A New Set of Chemical Starting Points with Plasmodium falciparum Transmission-Blocking Potential for Antimalarial Drug Discovery” (PLoS ONE, 2015)
Screen size: about 13,000 compounds; about 3,200 (25%) showed an effect of 50% or more. The list shows a part of the results.

Test system: P. falciparum stage V gametocytes
Design: BacTiter-Glo ATP luminescence viability of purified stage V gametocytes in 384-well plates, per cent inhibition versus DMSO
Conditions: 48 h, 5 µM; inhibitor

| SMILES | % Inhibition |
| --- | --- |
| CCCCCC(=O)NCC(NCCCNc1cc(=O)c2ccccc2[nH]1)c1cc(Br)cc(Br)c1 (stereo not drawn) [TCMDC-140316] | 24.17% |
| CCc1cc2c3c(N)nc(N)nc3ccc2n1CC [TCMDC-137851] | 94.91% |
| Cc1cc(N(C)CCN(C)C)nc(Nc2ccc(Br)cc2)n1 [TCMDC-137013] | 18.91% |
| CC(=O)c1cccc(Nc2nc3c(C#N)c(OCc4cc(Cl)cc(Cl)c4)ccc3[nH]2)c1 [TCMDC-133766] | -0.7844% |
| O=C(c1c(-c2[nH]c3ccccc3c2C(=O)C(F)(F)F)[nH]c2ccccc12)C(F)(F)F [TCMDC-125831] | 0.8709% |
| Nc1nc(N)c2c(Cl)c(N3CCOCC3)ccc2n1 [TCMDC-137868] | -6.497% |
| CCc1c[nH]c2c(N3CCCC3=O)cc(C(=O)N[C@@H](Cc3ccccc3)[C@H](O)CNC3CCCCC3)cc12 [TCMDC-135024] | 43.33% |
| COc1ccc2nccc(NN=Cc3cccnc3)c2c1 [TCMDC-142032] | -14.51% |
| Cc1[nH]c2ccc(-c3ccc(N(C)C)cc3)cc2c(=O)c1Cl [TCMDC-136188] | 61.07% |
| O=C(Nc1cc(Cl)ccc1O)c1ccc(Oc2ccc(C(=O)Nc3cc(Cl)ccc3O)cc2)cc1 [TCMDC-124084] | -31.23% |
| CCCCN(Cc1cc(Cl)c(OCC)c(OC)c1)c1ccc(C(O)(C(F)(F)F)C(F)(F)F)cc1 [TCMDC-135622] | 2.509% |
| O=C(NC1CCC(CN2CCC(c3c[nH]c4ccccc34)CC2)CC1)c1cc(-c2ccccc2Cl)n(-c2cccc(Cl)c2)n1 (stereo not drawn) [TCMDC-140354] | -13.83% |
| O=C(/C=C/c1ccc(Cl)c(Cl)c1)NCCCCCCN1CCN(C(=O)Nc2ccc(Cl)c(Cl)c2)CC1 [TCMDC-135835] | 30.42% |
| Cc1ccoc1C(=O)Nc1cccc(-c2cccc(-c3nc4c(C)cccc4[nH]3)c2)c1 [TCMDC-136836] | 81.69% |
| O=C(NCCN1CCN(S(=O)(=O)c2ccc(OC3CCNCC3)c(Br)c2)CC1)c1ccc(Cl)c(Cl)c1 [TCMDC-141153] | 84.33% |
| COc1cc(Nc2ccnc3cc(-c4ccccn4)ccc23)cc(OC)c1OC [TCMDC-138203] | 0.8769% |
| COc1cc2ncnc(Nc3ccc(OCc4ccccc4Br)c(Cl)c3)c2cc1OC [TCMDC-131913] | 20.89% |
| O=C(COc1ccc(Cl)cc1)N1CCC(CN2CCC(c3c[nH]c4ccccc34)CC2)CC1 [TCMDC-139943] | -35.41% |
| N/C(=N\c1ncccn1)Nc1cccc(Cc2ccccc2)n1 [TCMDC-138948] | -9.706% |
| Fc1ccc2nc(-c3ccc(-c4cccc(CN5CCCCC5)c4)cc3)[nH]c2c1 [TCMDC-133896] | -18.48% |
| Cc1ccccc1C1CCN(C2CCC(NC(=O)/C=C/c3cccc(F)c3)CC2)CC1 (stereo not drawn) [TCMDC-133505] | -47.31% |
| COc1ccc(CN2CCN(CCOC(c3ccccc3)c3ccccc3)CC2)c(O)c1 [TCMDC-135693] | 26.17% |

| SMILES | % Inhibition |
| --- | --- |
| O=C1CC(C(=O)Nc2cccc(-c3cccc(-c4nc5ccccc5[nH]4)c3)c2)c2ccccc2N1 (stereo not drawn) [TCMDC-137096] | 26.75% |
| COc1ccc(CNc2nc(NCc3ccc(C(F)(F)F)cc3)c3cc(OC)c(OC)cc3n2)cc1OC [TCMDC-132016] | 104.7% |
| Cc1cccc(S(=O)(=O)Nc2cccc(CCN3CCC(N4CCCCC4)CC3)c2)c1 [TCMDC-134087] | 26.17% |
| O=C(Nc1cccc(Cl)c1)c1cnc(N2CCN(c3ccncc3)CC2)c(Cl)c1 [TCMDC-134600] | 12.94% |
| Nc1ncc(-c2ccc3ncccc3c2)c(N)n1 [TCMDC-133421] | 0.5405% |
| C[C@H](NC(=O)c1c(CN2CCC(NC(=O)CC(C)(C)C)CC2)c(-c2cccs2)nc2ccccc12)C1CCCCC1 [TCMDC-141792] | 25.58% |
| CCC(C)(C)C1CCc2nc(N)nc(N)c2C1 (stereo not drawn) [TCMDC-137870] | -20.62% |
| CCCNC(=O)c1ccnc(-c2ccc(CNC3Cc4ccccc4C3)cc2)c1 [TCMDC-134255] | 1.364% |
| CCN(CC)CCN(Cc1ccc(-c2ccc(C(F)(F)F)cc2)cc1)C(=O)Cn1c(CCc2ccc(F)cc2)nc(=O)c2sccc21 [TCMDC-140779] | 90.56% |
| CC(C)(C)c1ccc(CN2CCCCC(NC(=O)c3cc(-c4ccccc4F)cs3)C2)cc1 (stereo not drawn) [TCMDC-134465] | 82.77% |
| O=C(Nc1ccc(-c2ccc(-c3nc4ccc(C(F)(F)F)cc4[nH]3)cc2)cc1)Nc1ccc(F)c(F)c1F [TCMDC-133223] | -19.68% |
| O=S(=O)(c1ccccc1Cl)N1CCCCC(c2ccc(C(F)(F)F)cc2)=N1 [TCMDC-134532] | -26.8% |
| Cc1cc(-c2ccc(CNCc3ccsc3)cc2)ccc1S(=O)(=O)NCCN1CCCC1 [TCMDC-132292] | 94.64% |
| O=C(Nc1ccc2oc(-c3ccc(Cl)cc3Cl)nc2c1)c1ccc([N+](=O)[O-])o1 [TCMDC-123753] | 49.41% |
| Nc1nc2c(ncn2OC[C@H](CO)OCP(=O)(O)O)c(=O)[nH]1 [TCMDC-131639] | 4.722% |
| CCOc1cc(C(=O)N[C@@H](Cc2ccccc2)[C@H](O)CNCc2cccc(OC)c2)cc(N2CCCCS2(=O)=O)c1 [TCMDC-134521] | -19.61% |
| Brc1cccc(Nc2nccc(Nc3ccc(Oc4ccccc4)cc3)n2)c1 [TCMDC-138559] | 9.5% |
| CC(=O)N/N=C/[C@H](CCc1ccccc1)NC(=O)[C@H](CC(C)C)NC(=O)c1ccc(F)cc1 [TCMDC-135965] | 1.649% |
| COc1ccc2ncc(F)c(CCN3CC(O)C(CNCc4ccc5c(c4)OCCO5)C3)c2n1 (stereo not drawn) [TCMDC-136518] | 55.46% |
| CC(C)N1CCC(N(Cc2ccc(-c3ccc(C(F)(F)F)cc3)cc2)C(=O)Cn2c(CCc3cccc(F)c3F)nc(=O)c3cccnc32)CC1 [TCMDC-136049] | 118.8% |
| COc1nc2c(CCN3CC[C@H](NCc4cc(C#N)c5c(c4)CCO5)[C@H](O)C3)ccnc2cc1F [TCMDC-135969] | -20.52% |
| COc1ccc(NC(=O)/C=C/c2ccc(Cl)c(Cl)c2)cc1N1CCN(C)CC1 [TCMDC-139042] | -34.01% |

| SMILES | % Inhibition |
| --- | --- |
| O=C(Nc1ccc(C(F)(F)F)cc1)c1cccc(S(=O)(=O)NC2CCN(CC3CCCCC3)C2)c1 (stereo not drawn) [TCMDC-132485] | -55.81% |
| Fc1cc(Cl)ccc1Nc1ccnc(Nc2ccc3cn[nH]c3c2)n1 [TCMDC-138575] | 13.66% |
| CC(C)COc1ccc(Cl)cc1Cc1ccc(-c2nc3cc(F)c(F)cc3[nH]2)o1 [TCMDC-136561] | 53.5% |
| COc1cc2nc(N3CCC(CNC(=O)c4ccc(-c5ccc(C(=O)N(C)C)cc5C)cc4)CC3)nc(N3CCN(C)CC3)c2cc1OC [TCMDC-138724] | 15.4% |
| CC(C)(C)c1ccc(Cn2nc(C(=O)N3CCN(C(=O)C4CCCO4)CC3)c3ccccc32)cc1 (stereo not drawn) [TCMDC-134381] | -2.653% |
| Fc1cc(Cl)ccc1Nc1ccnc2cc(I)ccc12 [TCMDC-138376] | -32.49% |
| CCOC(=O)CCCc1cc(NC2CCN(C)CC2)nc(Nc2ccc(OC)cc2)n1 [TCMDC-134017] | -45.24% |
| CC(C)N1CCN(c2ccc(OCCCN3CCN(c4cccc(Cl)c4Cl)CC3)c(C(F)(F)F)c2)CC1 [TCMDC-136647] | -2.358% |
| CCOC(=O)c1ccc(-c2cnc(N)c(-c3nc4c(C)cccc4[nH]3)c2)cc1 [TCMDC-135560] | 19.55% |
| CCCCn1c(Sc2ccc(C#N)c([N+](=O)[O-])c2)nnc1-c1cccc(Cl)c1 [TCMDC-135579] | 86.95% |
| c1ccc2c(NCCCCCCNc3ccnc4ccccc34)ccnc2c1 [TCMDC-137913] | 91.15% |
| NC1CCN(Cc2cccc(-c3ccc(-c4nc5ccccc5[nH]4)cc3)c2)C1 (stereo not drawn) [TCMDC-133846] | 28.29% |
| CCN(CC)CCCNC(=O)/C(=C/C=C/c1cc2cc(Cl)c(Cl)cc2[nH]1)OC [TCMDC-139008] | 50.29% |
| O=C(Nc1cc(F)cc(F)c1)N[C@H]1CCN(CCCCCNC(=O)C2CC2c2ccc(Cl)c(Cl)c2)C1 (stereo partly drawn) [TCMDC-136263] | 23.53% |
| COc1ccc(CNC(=O)NC2CCN(c3ccnc(Nc4ccc(F)cc4)n3)C2)cc1 (stereo not drawn) [TCMDC-133592] | -44.87% |
| CCCCCCNC(=O)c1nn(CCN2CCC(N3CCCC3)CC2)cc1-c1ccc(Cl)c(Cl)c1 [TCMDC-141907] | 27.94% |
| CN1CCN(CCCSc2ccc3c(c2)ncn3-c2cc(OCc3ccccc3C(F)(F)F)c(C(N)=O)s2)CC1 [TCMDC-135408] | 12.22% |
| O=c1cc(NCCC(CNCCc2ccccc2)NCc2cc(Br)cc(Br)c2)[nH]c2ccccc12 (stereo not drawn) [TCMDC-140344] | 98.47% |
| c1ccc(CN2CCN(c3cc(-c4cncc(-c5ccccc5)c4)nc(-c4ccccc4)n3)CC2)cc1 [TCMDC-125589] | -13.47% |
| O=C(C=Cc1ccc(Cl)c(Cl)c1)NCCCCCN1CCC(CCNC(=O)c2sc3ccccc3c2Cl)CC1 [TCMDC-139567] | 38.26% |
| CCN(CC)c1ccc2nc(N)nc(N)c2c1Cl [TCMDC-137857] | -7.537% |
| Nc1ccc(-c2ccc(NC(=O)Nc3cc(C(F)(F)F)ccc3F)cc2)cn1 [TCMDC-133410] | 11.7% |
